We go through 40 compounds from PubChem BioAssay.

Activity calls are given as the source filed them. Rule as the data show it: active = inhibition above about 30%; inactive = the rest.

The experiment in a line: growth suppression of yeast trafficking mutant, preliminary HTS, modulators of trafficking downstream of Golgi apparatus project, 1536-format plate, OD 615 nm (AID 637). The note with it: yeast transport mutant growth, absorbance 615 nm, 18 h; hits give high values.
For `CCOC(=O)C1CCN(c2c(NC3CCCCCCC3)c(=O)c2=O)CC1`, the inhibition (in general, the change of the read-out against control, counted positive when it falls) is 0.5% (inactive).

As for `Cc1nc(NC2=NCN(CCN3CCOCC3)CN2)nc2c(C)cccc12`, the inhibition is -7.33% (inactive).

`CCN(CC)C(=O)c1sc2nc(-c3cccs3)cc(-c3cccs3)c2c1N`: the inhibition is 21% (inactive).

In the case of `O=C(O)C1CCCN1c1ncnc2c1oc1ccccc12` (stereo not given), the inhibition is -7.1% (inactive).

As to `CCOc1cccc(Oc2ccc(C(F)(F)F)cn2)c1`, the inhibition was 0.81% (inactive).

With `CCOC(=O)N1CCN(Cc2ccccc2F)CC1`, the inhibition is 2.3% (inactive).

For `CCCS(=O)(=O)C(=C1Nc2ccccc2N1)S(=O)(=O)CCC`, the inhibition was 4.13% (inactive).

Take `O=C(NCCSCc1ccco1)Nc1cccc(Cl)c1`: the inhibition is -3.97% (inactive).

`O=C1C2C3C=CC(C3=C3CCCCC3)C2C(=O)N1c1ccccc1` (stereo not given): the inhibition was -2.06% (inactive).

`OC1(c2cccc(C(F)(F)F)c2)CCNCC1`: the inhibition is -3.02% (inactive).

Turning to `CCOc1ccc2[nH]cc(C(=O)N3CCN(CC)CC3)c(=O)c2c1`, the inhibition was 19% (inactive).

In the case of `O=C(NC1CCCCCC1)C1CCCN(S(=O)(=O)c2cccs2)C1` (stereo not given), the inhibition was -6.5% (inactive).

With `O=C(CSc1nnnn1C1CCCC1)N1CCN(C(=O)c2ccco2)CC1`, the inhibition was 4.59% (inactive).

Take `O=S(=O)(c1ccc(S(=O)(=O)N(Cc2ccco2)Cc2ccccc2Cl)cc1)N1CCCC1`: the inhibition was 8.1% (inactive).

With `CN(C)S(=O)(=O)c1ccc(S(=O)(=O)N(Cc2ccco2)Cc2ccccc2Cl)cc1`, the inhibition was -2.7% (inactive).

As for `O=C(Nc1cccc2ncccc12)c1ccc2c(c1)OCCO2`, the inhibition is -3% (inactive).

For the compound `Cc1cc(C)n(C(=O)CCCCCC(=O)n2nc(C)cc2C)n1`, the inhibition was -2.86% (inactive).

For `O=c1c[n+]([O-])c2ccccc2n1OCc1ccccn1`, the inhibition is -4.29% (inactive).

`O=C(CN(c1ccccc1)S(=O)(=O)c1ccccc1)N1CCN(Cc2ccc3c(c2)OCO3)CC1`: the inhibition is 0.32% (inactive).

Consider `N#CC(C(=O)Nc1ccc(Cl)c(Cl)c1)=C1Nc2ccccc2N1`, for which the inhibition was -1.61% (inactive).

As for `CCCc1cc(=O)n2[nH]cnc2n1`, the inhibition was 0.67% (inactive).

For the compound `COc1ccc(-c2noc(-c3ccccc3C(=O)Nc3cccnc3)n2)cc1`, the inhibition was 0.79% (inactive).

For the compound `COc1ccccc1-n1c(SCC(=O)Nc2ccc3c(c2)OCO3)nc2c(c1=O)SCC2`, the inhibition was 23.5% (inactive).

As to `N#CC1=C(N)N(c2ccccc2)C(c2ccco2)C1(C#N)C#N` (stereo not given), the inhibition was -2.54% (inactive).

Turning to `O=C(N1CCN(c2ccccc2F)CC1)C12CC3CC(CC(C3)C1)C2`, the inhibition is 3.97% (inactive).

With `COc1ccc(C2C(C(C)=O)=C(O)C(=O)N2C)c(OC)c1` (stereo not given), the inhibition was -0.83% (inactive).

Consider `O=C(CN1C(=O)CCSc2ccccc21)Nc1ccc2c(c1)OCO2`, for which the inhibition is -4.13% (inactive).

For the compound `COc1cccc(C(=O)Nc2ccc(NC(C)=O)cn2)c1`, the inhibition is -4.92% (inactive).

Turning to `COC(=O)c1cc(Oc2ccc(C(=O)OC)cc2N)cc(C(=O)OC)c1`, the inhibition was -5.82% (inactive).

For `CCOC(=O)c1sc2nc(SCC#N)n(CCCN3CCCC3=O)c(=O)c2c1C`, the inhibition is -1.48% (inactive).

Take `Nc1c(C(=O)NCc2ccco2)nnn1Cc1ccccc1`: the inhibition was 3.33% (inactive).

On to `Cc1ccc(N2C(N)=NC(N)=NC23CCCC3)c(C)c1`, for which the inhibition was 1.11% (inactive).

As for `CCCCc1ccc(NC(=O)COCC)cc1`, the inhibition was 5.08% (inactive).

As for `Cc1ccc2nc(SC(C)C(=O)N3CCCC3)[nH]c2c1` (stereo not given), the inhibition was -6.35% (inactive).

Take `CN(C)c1cccc(C(=O)OCC(=O)NCc2ccco2)c1`: the inhibition was -2.22% (inactive).

Regarding `CCN(CC)CCOC(=O)c1cccc(OC)c1`, the inhibition was -2.79% (inactive).

For the compound `COc1ccc(NC(=O)CCNC(=O)Cn2ccc3ccccc3c2=O)c(OC)c1`, the inhibition was 7.17% (inactive).

`COc1ccc(CCNc2oc(-c3ccccc3OC)nc2C#N)cc1`: the inhibition was -11% (inactive).

As for `Fc1ccc(-c2cnc[nH]2)cc1`, the inhibition is -8.55% (inactive).

Regarding `Cc1cc(NC(=O)CSc2nnc(C3CC3)n2C)no1`, the inhibition is -2.91% (inactive).
